In PubChem BioAssay (NCI):
This is part of a sample that, as a whole, favours compounds with a hit. Of some 83,000 tested, about 20% had one in any assay.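 Cells were grown in 96-well plates and exposed to the test compound at a single concentration for 48 hours; results are reported as percent growth, with values below 10 considered active.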 A number with no mark means an inactive call. Activity calls are given as the source filed them.

Key:
Assay in all cases: NCI-60 one-dose screen, 48 h (100 = growth as untreated, 0 = no growth, -100 = all killed)
Conditions in all cases: 10 µM unless noted
[1] = tested on: HCT-15 colon
[2] = tested on: HT29 colon
[3] = tested on: SNB-75 CNS
[4] = tested on: SNB-19 CNS
[5] = tested on: U251 CNS
[6] = tested on: SK-MEL-5 melanoma
[7] = tested on: UACC-62 melanoma
[8] = tested on: LOX IMVI melanoma
[9] = tested on: SK-MEL-28 melanoma
[10] = tested on: SK-MEL-2 melanoma
[11] = tested on: EKVX NSCLC
[12] = tested on: SN12C renal
[13] = tested on: UO-31 renal
[14] = tested on: TK-10 renal
[15] = tested on: ACHN renal
[16] = tested on: A498 renal
[17] = tested on: CCRF-CEM leukemia
[18] = tested on: MOLT-4 leukemia
[19] = tested on: CAKI-1 renal

SMILES | growth [1] | growth [2] | growth [3] | growth [4] | growth [5] | growth [6] | growth [7] | growth [8] | growth [9] | growth [10] | growth [11] | growth [12] | growth [13] | growth [14] | growth [15] | growth [16] | growth [17] | growth [18] | growth [19]
CN1CCN(c2ccc3nc(-c4ccc(OCCCCN5CCN(CCCCN6C(=O)c7cccc8cccc(c78)C6=O)CC5)cc4)[nH]c3c2)CC1 | 76.2% | 60.3% | 36.4% | 84.2% | 64.8% | 69.1% | 95.4% | 47.1% | 24.6% | 79.2% | 78.9% | 73.8% | 16.7% | 88.4% | 89% | 119% | 26.2% | 52% | –
COc1ccc2c(c1)O/C(=C\c1cccc(OCC(=O)Nc3nc4c(s3)CCCC4)c1)C2=O | 84.8% | 84.7% | 29.3% | 76.1% | 73.1% | 97.9% | 76.1% | -100% (active) | 114% | 82.5% | 90.2% | 53.8% | – | 115% | 97.4% | 88.8% | -67.9% (active) | 25.3% | -100% (active)
Cc1cc2c3ccccc3ccc2[n+]2ccccc12 | 105% | 69% | 14.6% | 4.52% (active) | 6.05% (active) | -44.8% (active) | 59.8% | 74.4% | 14.9% | 40.5% | 14.5% | -7% (active) | 56.9% | 88.4% | 95.1% | 9.14% (active) | 48.7% | 2.74% (active) | –
O=c1c2c3c(sc2nc(N/N=C/c2cn(-c4ccccc4)nc2-c2ccc(Cl)cc2)n1Cc1ccccc1)CCCC3 | 114% | 110% | 102% | 107% | 111% | 104% | 94.7% | 110% | 112% | 103% | 106% | 127% | 95.9% | 129% | – | 112% | 109% | 22% | 98.9%
CN(C)[C@@H]1C(=O)C(C(=O)NCc2nc3[nH]cnc(=S)c3[nH]2)=C(O)[C@@]2(O)C(=O)C3=C(O)c4c(O)cccc4[C@@](C)(O)[C@H]3C[C@@H]12 | 76.7% | 64.3% | 61.8% | 84.1% | 96% | 75.5% | 25.5% | 12.4% | 118% | 13.1% | 88.8% | 87.8% | 47.4% | 22.7% | 74% | 101% | 14.1% | 12.9% | –
NC(=O)c1cc(I)ccc1NC(=O)/C=C/c1ccccc1Cl | 17.8% | 8.09% (active) | -14.5% (active) | 31.9% | 21.8% | 3.33% (active) | 37.8% | 50.7% | 38% | 75.1% | 28% | – | 30.6% | 62.3% | 56.2% | 62.4% | -19.6% (active) | 10.4% | 13%
c1ccc(-c2cc3n4c(-c5ccccc5)nn(-c5ccccc5)c4cnc-3n2)cc1 | 86.2% | 44.3% | -8.19% (active) | 75.9% | 26.4% | 70.5% | 45.7% | 57.1% | 63.3% | 72.6% | – | 62.6% | 60.7% | 24.5% | 68.2% | 78.1% | 86.4% | 88.9% | 59.5%
CC(O)CN(CC(C)O)c1ccc2c(c1)Cc1cc([N+](=O)[O-])ccc1-2 (configuration not stated) | 83.5% | 103% | 87.5% | 98.9% | 102% | 103% | 95.7% | 96.2% | 109% | 95.9% | 74.8% | 99.6% | – | 97.3% | 93% | – | 106% | 69.8% | 84.6%
Cn1cc(C(=O)c2nc(-c3c[nH]c4ccc(Br)cc34)no2)c2cc(F)ccc21 | 92.1% | 102% | 74.8% | 99.1% | 100% | 83.8% | 78% | 95.4% | 105% | 97.5% | 73.2% | 92.8% | – | 115% | 89.6% | 107% | 100% | 94.8% | –
O=C1CSC(=S)N1CCc1ccc(O)cc1 | 59.3% | 107% | 71.3% | 93% | 100% | 97.1% | 87.5% | 77.1% | 101% | 103% | – | 81.6% | 60.3% | 68.7% | 91.4% | 97% | 51.1% | 93.4% | 81.4%
Cc1ccccc1COc1ccc(-c2onc(C)c2-c2ccc(Cl)cc2)cc1 | 37.6% | 16.9% | 52.9% | 55.5% | 41.3% | 73.4% | 48.5% | 68% | 70.5% | 37.1% | 75.1% | – | – | 84.3% | 67% | 38.6% | 38.2% | 32.8% | 48.7%
Cc1cc(C)nc(SC2=C(Nc3cc(Cl)ccc3O)C(=O)N(Cc3ccccc3)C2=O)n1 | 92.1% [30 µM] | 108% [30 µM] | 81% [30 µM] | 89.6% [30 µM] | 87.5% [30 µM] | 49% [30 µM] | 70.6% [30 µM] | 71.1% [30 µM] | 106% [30 µM] | 97.6% [30 µM] | – | 91.6% [30 µM] | 82.4% [30 µM] | 23.8% [30 µM] | 88.7% [30 µM] | 75.5% [30 µM] | 22.1% [30 µM] | 46.3% [30 µM] | 99.7% [30 µM]
COc1ccc(C(=S)N2CCN(c3cccc(Cl)c3)CC2)cc1 | 108% | 101% | 93.2% | 101% | 112% | 130% | 85.2% | 103% | 103% | 80.4% | 93.2% | 103% | – | 94% | 109% | 106% | – | 108% | –
COc1ccc(C(=O)c2sc3nc(C)cc(C)c3c2N)cc1OC | 85.4% | 88.2% | 84.3% | 79.6% | 66% | 93.4% | 80.8% | 96.5% | 101% | – | – | 102% | – | 88.7% | 88.2% | 87.5% | 98.2% | 96.4% | 99.5%
O=C1Nc2cc(-c3ccc(O)cc3)ccc2/C1=C/c1ccc[nH]1 | 7.26% (active) | 8.88% (active) | 19% | 27.8% | 18.9% | -17.3% (active) | 15.7% | -6.81% (active) | 23.6% | 2.16% (active) | – | 13.6% | -3.39% (active) | 17.7% | 4.81% (active) | -3.08% (active) | 6% (active) | 7.4% (active) | 2.43% (active)
c1csc(C2=NN3C(C2)c2ccccc2OC3c2ccncc2)c1 (configuration not stated) | 95.5% | 107% | 82.2% | 90.5% | 91.5% | 92.7% | 94.1% | 89.3% | 107% | 96.3% | 78.2% | 89.9% | – | 111% | 97.7% | 110% | 95.8% | 94.4% | –
NC(=O)c1cc(Cl)ccc1NC(=O)/C=C/c1ccccc1 | 27.3% | 8.83% (active) | 0.0967% (active) | 26.7% | 29.8% | 5.23% (active) | 47.7% | 53.3% | 40.6% | 57.7% | 41% | – | 41.3% | 45.1% | – | 54.1% | 3.8% (active) | 28.4% | 56.5%
